A selection: hits, their analogues and other compounds. The true share with any hit is near 3.1%.
OvCa metastasis = ovarian cancer metastasis inhibition, 3D TME model. SKOV3ip1-GFP adhesion/invasion on 3D omental model, fluorescence. Potency, µM (doses to about 45.8 µM), for inactives: at the highest dose activity change, negative = inhibition, usual class: inhibitors. 46,000 compounds, 0.1% hits. AID 1963576;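 also: plate controls were DMSO wells for no effect and tomatine positive control wells for full effect; nearly all actives have a fitted effect of over 65% in size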
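qHTS, 4-pt dose (0.36-46 umol/L); SKOV3ip1-GFP, 1,200 cells/well, no FBS; primary omental fibroblast/mesothelial co-culture 48 h pre-grown; 2 h RT + 16 h 37 C; PBS wash, 4% PFA; GFP count 488/509 nm.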
S16 viability = cytotoxicity in S16 Pmp22-F2sN Schwann cells; S16 Pmp22-F2sN Schwann cells viability, CellTiter-Glo, 24 h; Potency, µM (doses to about 57.5 µM), without a hit: top-dose activity change, negative = cytotoxicity, hits mostly cytotoxic; 43,000 compounds, 0.48% hits; AID 1508642; also: nearly all actives have a fitted effect of over 65% in size
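S16 Pmp22-F2sN Schwann cells (500-1,000/well) in phenol-red-free DMEM with 10% FBS received 23 nL compound by pin tool for 24 h at 37 °C. Viability was then read as CellTiter-Glo luminescence after 15 min at room temperature.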
pS6 MEF inh = reduces mTORC1 signaling in Tsc2 and p53 null MEF cells; Potency, µM (doses to about 38.3 µM), without a hit: at the top dose activity change, negative = inhibition, most hits filed as inhibitors; 44,000 compounds, 0.78% hits; Tsc2-/- p53-/- MEF, phospho-rpS6 immunofluorescence/PI, 24 h;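 also: plate controls were DMSO for no effect and rapamycin for full effect; nearly all actives have a fitted effect of over 50% in size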
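Cell-based qHTS: Tsc2-/- p53-/- MEF, 24 h cpd, 37 °C; fix/perm, anti-phospho-S6 Alexa-488 + PI; Acumen 488 nm scan; pS6/PI ratio, % positive cells; rapamycin 7.5 nM = inhibition ref; PI count = viability.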
p53null 32C kill = p53 null cell cytotoxicity, permissive temperature; H1299-neo p53 null cells, ATP luminescence, 24 h, 32C; Potency, µM (series often up to 46.1 µM), for the others: at the top dose activity change, negative = cytotoxicity, actives largely listed as cytotoxic; 55,000 compounds, 0.62% hits; AID 903;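 also: 0% = DMSO only and -100% = full killing by 100 µM tamoxifen; nearly all actives have a fitted effect of over 55% in size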
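H1299-neo (p53-null) cells, 600/well, were pre-incubated overnight at 37C, then exposed to compounds at up to 46 uM for 24 hr at 32C. Viability was measured as ATP content by luminescence, and AC50 values came from Hill fits.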
p53null 39C tox = selectivity test: cytotoxicity in p53 null cells, nonpermissive temperature; H1299 p53-null (neo) cells, 39C, ATPlite viability, 24 h; Potency, µM (titrated, usually from 46.1 µM), for inactives: at the top dose activity, negative = cell killing, actives largely listed as cytotoxic; 55,000 compounds, 0.97% hits; AID 904;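 also: 0% = DMSO only and -100% = full killing by 100 µM tamoxifen; nearly all actives have a fitted effect of over 50% in size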
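Concentration-response (up to 46 uM) was run for 24 h at the nonpermissive 39C on H1299-p53A138V or H1299-neo cells. ATP content was measured with ATPlite luminescence. AC50 values were Hill-modeled after normalizing between DMSO and 100 uM tamoxifen killing.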
PMP22 txn = modulates PMP22 transcription in S16 Schwann cells | S16 Pmp22-F2sN Schwann cells (luciferase reporters placed in the Pmp22 gene), FLuc/NLuc coincidence luminescence, 24 h | Potency, µM (doses to about 57.5 µM), for the others: at the highest dose activity change, negative = inhibition, most hits filed as inhibitors | 43,000 compounds, 2% hits | AID 1508649; active = clear falling dose curves in both reporters; inconclusive = both reporters move, but less clearly or upward; inactive = either reporter flat; the % is the NLuc reporter signal
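Rat S16 Pmp22-F2sN cells, 500-1,000/well in phenol red-free DMEM + 10% FBS, compound-treated 24 h (37C, 5% CO2). Luminescence: FLuc read, Stop&Glo added, NLuc read.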
Active calls of the source: *; i = inactive; ? = inconclusive; . = no result shown; [ ] = remark or other dose. Unless noted, calls follow the shape of the dose curve; as a rule, active = well fitted curve in the direction sought with a large enough effect; inconclusive = small, poorly fitted or top-dose-only effect, or another doubt; inactive = no such curve, though single readings can be large; an effect the other way counts as inactive or inconclusive. Unless noted, % is scaled to controls: 0 for no effect and ±100 for the full control effect; potency is read from the fitted curve at half-maximal effect.

SMILES	OvCa metastasis	S16 viability	pS6 MEF inh	p53null 32C kill	p53null 39C tox	PMP22 txn
COc1ccccc1NC(=O)CSc1nnc2c(n1)[nH]c1ccccc12	i	?	?	-8.0%	-12.4%	?
Cc1ccnc(NC(c2ccccc2F)c2ccc3cccnc3c2O)c1 (configuration not stated)	i	?	?	-27.7%	?	?
Cn1c(=O)oc2cc(S(=O)(=O)N3CCCC(C(=O)N4CCN(c5ccccc5F)CC4)C3)ccc21 (configuration not stated)	9.2%	-0.7%	-6.3%	-4.7%	-2.2%	?
CCC(=O)C1=C(c2ccc(F)cc2)N(C(=O)CC)n2cnnc2S1	i	?	11.7µM*	-2.1%	-1.1%	?
COc1ccccc1Nc1nn2c(=O)c3ccc(C(=O)N4CCC(C)CC4)cc3nc2s1	-7.5%	5.5%	-0.7%	-7.9%	23.7%	?
COc1ccc(C2=CC(c3cc(Br)ccc3F)n3c(nc4ccccc43)N2)cc1 (configuration not stated)	i	-1.9%	-1.3%	12.6µM*	11.2µM*	?
CO[C@H]1C(=O)[C@]2(C)[C@@H](OC)C[C@H]3OC[C@@]3(OC(C)=O)[C@H]2[C@H](OC(=O)c2ccccc2)[C@]2(O)C[C@H](OC(=O)[C@H](O)[C@@H](NC(=O)OC(C)(C)C)c3ccccc3)C(C)=C1C2(C)C	7.6%	.	.	.	.	.
CCCc1oc2ccc(NS(=O)(=O)c3ccc(OCC)cc3)cc2c1C(=O)OCC	-1.2%	-26.9%	14.7µM*	38.9%	17.8µM*	?
CC(C)OCc1cc(CN2CCN(c3cccc(C(F)(F)F)c3)CC2)c(O)c2ncccc12	-4.6%	?	?	?	0.501µM*	6.48µM*
CCOC(=O)Cc1c(C)nc2c(-c3ccc(OC)c(OC)c3)c(C)nn2c1C	-7.5%	?	7.4%	5.5%	?	13.5µM*
CCS(=O)(=O)N1CCCc2cc(C(=O)Nc3cccc(C(C)=O)c3)ccc21	0.5%	-18.6%	2.4%	-5.4%	5.9%	8.9%
CCOc1ccc(NC(=O)CSc2oc(-c3ccc(C)cc3)nc2S(=O)(=O)c2ccc(C)cc2)cc1	-0.9%	22.4µM*	0.0%	12.6µM*	12.6µM*	?
CCN(Cc1ccccc1)Cc1c(O)ccc2oc(C)c(C(=O)Nc3ccc(C)cc3C)c12	i	?	?	13.1%	11.5%	?
Cc1ccc(-n2ncc3c(NC4CCCC4)ncnc32)cc1	0.5%	-15.6%	4.9%	7.94µM*	?	0.5%
Cc1cnc(NC(=O)CSc2nnc(-c3ccccc3)o2)s1	.	.	.	?	14.1µM*	.
COC(=O)c1nc2n(n1)C(c1cc(OC)ccc1OC)C=C(c1ccc(Br)cc1)N2 (configuration not stated)	?	?	-17.1%	18.1%	-2.5%	?
COc1ccc(CNC(=O)C2CCN(c3nnc(C)c4c(C)n(-c5ccc(C)cc5)nc34)CC2)cc1	?	?	1.0%	?	12.6µM*	?
CN(C)c1ccc(Nc2nc(N)n(C(=O)c3c(F)cccc3F)n2)cc1	18.0%	.	.	.	.	.
COc1ccc(C(=O)/C=C/c2cn(CC(O)CN(CC(C)C)CC(C)C)c3ccccc23)cc1 (configuration not stated)	i	-2.5%	-9.6%	-7.2%	-1.3%	?
CC1=Nc2cc(C(=O)NC3CCCC3)ccc2Sc2ccc(Cl)cc21	-9.7%	?	-20.1%	-4.4%	12.7%	5.32µM*
O=C1CC(c2ccccc2)Cc2[nH]c(=O)c(-c3nc(-c4ccc(Cl)cc4)cs3)cc21 (configuration not stated)	-27.2%	?	5.85µM*	32.5%	-1.9%	0.751µM*
CCc1c(C)sc2c1CCN(Cc1ccc(C#N)cc1)C2c1ccccc1 (configuration not stated)	-1.2%	?	12.5%	-2.9%	-15.8%	?
CCOc1ccc(-c2nonc2NC(=O)c2oc3cc(Br)ccc3c2C)cc1	-22.4%	?	-12.4%	?	?	9.46µM*
O=C(Cn1c(=O)c2ccccc2n(CC(=O)Nc2ccc(Cl)cc2)c1=O)NCCc1ccccc1	-12.7%	-21.3%	16.5µM*	-17.7%	-10.3%	-5.2%
CCSc1ncc(Cl)c(C(=O)Nc2c(C(=O)Nc3cccc(C)c3)oc3ccccc23)n1	-14.3%	0.7%	-3.4%	-13.5%	1.9%	-11.1%
SMILES	OvCa metastasis	S16 viability	pS6 MEF inh	p53null 32C kill	p53null 39C tox	PMP22 txn
COc1ccc(CC2=NN3C([C@@H](CCc4ccccc4)[C@@H](C)O)=NC(C)C3C(=O)N2)cc1OC (some centres not stated)	-8.9%	.	.	.	.	.
COc1ccc(-c2c(C)nn3c(C(F)(F)F)cc(-c4ccc(Br)cc4)nc23)cc1	4.9%	-7.8%	-2.0%	2.0%	-12.4%	-15.1%
CCC(C)Cn1c(/C=C/c2ccccc2)nc2ccccc21 (configuration not stated)	-3.7%	-20.8%	-22.2%	?	10µM*	?
COc1ccccc1NC(=O)CSc1nnc2c3ccccc3n(C(C)C)c2n1	-8.1%	?	14.7µM*	31.9%	38.2%	?
Cc1ccc(O)c(C(CC(=O)NCC2(c3ccccc3)CCCC2)c2ccccc2)c1 (configuration not stated)	?	?	18.5µM*	?	?	?
COc1cccc(NC(=O)c2cc3c(-c4ccc(Cl)cc4)nn(C)c3s2)c1	5.8%	-18.1%	-1.9%	19.2%	8.4%	-8.8%
CN1c2cc(Cl)ccc2-c2nc(SCC(=O)Nc3ccc(F)cc3F)ncc2S1(=O)=O	-6.9%	25.1µM*	-7.3%	-7.5%	?	?
Cc1c(C(=O)Nc2ccc(N3C[C@@H](C)O[C@@H](C)C3)nc2)cccc1-c1ccc(OC(F)(F)F)cc1	27.1%	.	.	.	.	.
C[C@]12CC[C@H](O)CC1=CC[C@@H]1[C@H]2CC[C@]2(C)C(c3cccnc3)=CC[C@H]12	-14.4%[23.2 µM]	.	.	.	.	.
Cc1cccc(-n2ncc3c(NC4CCCCC4)ncnc32)c1	.	.	.	-25.1%	0.0%	.
CCOC(=O)c1cccc(NS(=O)(=O)c2cc(-c3cnc(C4CC4)o3)ccc2C)c1	i	20µM*	0.0%	43.2%	9.2%	-73.2%
Cc1ccc(-n2ncc(C(=O)NCCCN3CCc4ccccc4C3)c2C2CCN(C(=O)OC(C)(C)C)CC2)c(C)c1	-3.3%	?	9.27µM*	8.5%	?	?
CNc1nccc(-c2cccnc2Oc2cc(C(=O)Nc3cccc(C(F)(F)F)c3)ccc2C)n1	-0.8%	.	.	.	.	.
Oc1cc(-c2nc(-c3ccccc3)[nH]c2-c2ccncc2)ccc1Cl	-11.5%	.	.	.	.	.
Cc1oc(-c2nc3ccccc3n2C)cc1C(=O)c1ccccc1	.	.	.	6.31µM*	11.2µM*	.

Bioassay records deposited in PubChem by National Center for Advancing Translational Sciences (NCATS).
